Screening data deposited in PubChem BioAssay by several laboratories.
MIN6 prolif-1 = MIN6 beta-cell proliferation induction | MIN6 cells proliferation, ATPlite luminescence, 48 h; cells starved in 0.2% serum; 100% = growth in 10% serum | proliferation, % at 10 µM | 0.29% of 330,000 active | AID 2380;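 active means compounds whose signal lies at least 3.5 SD above the mean of all wells on their plate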;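 further: 0% = DMSO-treated cells in low-serum medium and 100% = 10% serum control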
CHT allo act = allosteric activators of human choline transporter CHT. Q9GZV3. CHT-expressing cells, membrane potential dye, choline EC20; active compounds read high; LV-AA mutant CHT in HEK293 cells. B-score at 10 µM. 0.49% of 310,000 active. AID 488977;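 active means initial fluorescence not abnormally high and integrated response B-score, plate-corrected, over 3 SD above library mean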
Target sequence (Q9GZV3 whole entry, looked up): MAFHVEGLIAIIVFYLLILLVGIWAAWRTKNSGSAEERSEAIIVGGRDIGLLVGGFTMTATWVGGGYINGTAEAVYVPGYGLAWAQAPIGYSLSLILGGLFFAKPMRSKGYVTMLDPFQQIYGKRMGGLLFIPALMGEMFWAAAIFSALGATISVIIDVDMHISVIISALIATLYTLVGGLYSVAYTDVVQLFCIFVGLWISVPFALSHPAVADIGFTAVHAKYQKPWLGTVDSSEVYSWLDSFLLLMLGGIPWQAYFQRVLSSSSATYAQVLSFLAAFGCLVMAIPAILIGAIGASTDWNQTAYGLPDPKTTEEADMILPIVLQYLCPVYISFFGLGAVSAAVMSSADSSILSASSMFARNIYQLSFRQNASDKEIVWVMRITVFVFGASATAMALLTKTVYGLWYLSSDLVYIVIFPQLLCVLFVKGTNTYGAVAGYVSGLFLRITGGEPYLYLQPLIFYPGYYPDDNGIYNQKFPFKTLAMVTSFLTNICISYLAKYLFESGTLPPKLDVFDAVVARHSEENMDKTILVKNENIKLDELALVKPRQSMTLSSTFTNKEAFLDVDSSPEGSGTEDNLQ
CHT inh = human CHT choline transport inhibition; B-score at 10 µM; 0.86% of 310,000 active; CHT-expressing cells, membrane potential dye, choline response; active compounds read low; Q9GZV3;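 active means B-score over 3 SD under the library average, and starting fluorescence ratio not unusually high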;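 further: choline stimulus applied at its EC90 after an EC20 pre-addition; B-score computed on integrated fluorescence ratio after choline addition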
TAG inh = reduces triacylglycerol accumulation in H9c2 cells | AID 651582 | 0.66% of 230,000 active | Nile Red lipid (TAG) fluorescence; cells loaded with 200 µM oleic acid | inhibition, % at 12.5 µM;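 active means pattern-corrected inhibition of lipid staining of at least 50% with the nuclear-stain viability signal not falling by more than 50%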;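 further: 0% = DMSO wells and 100% = triacsin C control wells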
MIN6 prolif-2 = MIN6 beta-cell replication induction, confirmed; shares compounds with MIN6 prolif-1; MIN6 beta-cell proliferation, ATPlite luminescence, 48 h; cells kept in 0.2% serum; scaled between 0.2% and 10% serum; proliferation increase, % at 50 µM; 920 tested, under 10 active; AID 463095;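 active means proliferation increase above 40% at any of the four tested concentrations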
CHT inh conf = confirmation of human choline transporter CHT inhibitors; shares compounds with CHT inh; CHT-expressing cells, choline membrane potential dye; LV-to-AA substituted CHT, HEK293 cells; CHT activity remaining % of control (active compounds read low), % at 10 µM; 70% of 2,400 active;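 active means choline transporter activity left, mean of duplicates at 10 µM, below buffer-only control mean minus 3 SD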;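 further: depolarization triggered by choline at its EC90 following an EC20 pre-addition; 0% = hemicholinium-3 full block and 100% = buffer-only control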
HEK293 CHT ctr = activity in parental HEK293 cells lacking CHT | shares compounds with CHT inh | membrane potential dye, choline response; active = decrease or increase beyond buffer ±3SD | membrane potential ratio readout (active if shifted either direction beyond buffer ±3SD; no single direction) at 10 µM | 4% of 2,400 active | AID 493222;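 further: parental cells lack the transporter so any hit is non-specific; ratio is peak minus trough fluorescence over baseline after EC90 choline challenge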
* hit, by the source's call; i = inactive; . = no result shown. Most compounds without a hit are left out; they make up all but 1.7% or so of the library.

SMILES	MIN6 prolif-1	CHT allo act	CHT inh	TAG inh	CHT inh conf	HEK293 CHT ctr	others
CCCCn1c(=O)[nH]c(=O)c2c1nc(Cn1ncc(Cl)c(Cl)c1=O)n2CCC	-6	i	-6.1*	.	53%*	i
COc1cc(O)c(C(CC(=O)N2CCN(c3ccccc3)CC2)c2ccc(N(C)C)cc2)c(OC)c1 (centres undefined)	-5	i	-11*	-7	i	i
COc1ccccc1CNC(=O)C(c1ccccc1)c1ccccc1	-2	i	i	.	.	.
C=CCn1c(SC2CCOC2=O)nc2scc(C3CC3)c2c1=O (centres undefined)	0	i	-5.7*	24	47%*	i
COC(=O)CNC(=O)COC(=O)/C=C/c1ccc2ccccc2n1	10*	i	i	-7	.	.	MIN6 prolif-2=-5
CCCCN(C)CCNC(=O)CN1C(=O)CSc2ccc(S(=O)(=O)N3CCCC3)cc21	1	i	-5.7*	.	58%*	i
CCc1nnc(NC(=O)c2nn(-c3ccccc3)nc2C)s1	-2	i	i	7	.	.
Fc1ccc(OCCOCCOc2cccc3[nH]ccc23)cc1	-3	i	-5.3*	-13	i	i
CCOc1cc(/C=N/NC(=O)CN2CCCCC2)ccc1OCc1ccc(Cl)cc1	0	i	i	.	.	.
NNC(=O)CS(=O)(=O)c1ccc(Cl)cc1	-2	i	i	5	.	.
CC1CCCN(C(=O)C2CCC(CNc3c(N4CCCCC4)c(=O)c3=O)CC2)C1 (centres undefined)	-2	i	-6*	-7	i	i
CN1CCN(C(=O)CCCN2C(=O)/C(=C/c3ccccc3)SC2=S)CC1	7.5*	i	-6.6*	.	46%*	i	MIN6 prolif-2=-6
NC(=O)CC(NC(=O)Cc1ccc(Cl)cc1)c1ccc(NC2CC3CCC2C3)c([N+](=O)[O-])c1 (centres undefined)	-9	i	i	0	.	.
Cc1ccc(NC(=O)c2ccccc2NS(=O)(=O)c2ccc(Cl)s2)cc1S(=O)(=O)N1CCOCC1	0	i	-11*	.	40%*	i
O=C(CSc1ccccc1F)NCCCN1CCCC1=O	-3	i	i	2	.	.
COc1ccc(Cn2c(=O)c3[nH]cnc3n(-c3ccccc3C)c2=O)cc1	10*	i	-5.5*	-1	56%*	i	MIN6 prolif-2=8
Cc1ccc(S(=O)(=O)Nc2cccc(-c3ccc4nnc(C)n4n3)c2)s1	1	i	i	.	.	.
CN(Cc1ccccc1F)c1ncnc2sccc12	2	i	i	.	.	.
Cc1ccc(CNc2oc(-c3ccco3)nc2C#N)cc1	0.0*	i	i	.	.	.	MIN6 prolif-2=-6
COc1ccccc1NC(=O)C1CCCN(c2nc(C)cc(C)n2)C1 (centres undefined)	7.5*	i	-5.7*	-8	i	i	MIN6 prolif-2=3
O=S(=O)(Nc1ccc(F)cc1)N1CCCCCC1	-1	i	i	-3	.	.
CC(C)N1CCc2c(sc(NC(=O)c3ccc4ccccc4c3)c2C(N)=O)C1	-6	i	i	32	.	.
CCn1cc(C(=O)OCc2cccc(Br)c2)c(=O)c2ccc(C)nc21	-5	i	i	.	.	.
COc1ccc(/C=C/C(=O)OCC(=O)Nc2ccc(N3CCOCC3)cc2)cc1OC	-1	i	-5*	-7	i	i
COc1ccc(NC(=O)c2cc3c([nH]c4ccccc43)c(C)n2)cc1	1	i	i	.	.	.
SMILES	MIN6 prolif-1	CHT allo act	CHT inh	TAG inh	CHT inh conf	HEK293 CHT ctr	others
Cc1ccc(S(=O)(=O)Nc2cc(C(=O)NCCN(C)C)ccc2N2CCCCC2)cc1	-4	i	-15*	8	19%*	3.2*
CCOC(=O)N1CCN(C(=O)C(c2ccccc2)c2ccccc2)CC1	-2	i	-6.5*	5	i	-11*
COc1ccc(NC(=O)/C(C#N)=C/c2ccc(OCCN3CCOCC3)c(OC)c2)c(OC)c1	11*	i	i	.	.	.	MIN6 prolif-2=-2
Cn1c(=N)n(CC(=O)O)c2ccccc21	5.8*	i	i	0	.	.	MIN6 prolif-2=0
Cn1c(CC(=O)Nc2ccccc2F)nnc1SCC(=O)N1CCOCC1	-4	i	i	-1	.	.
Cn1cnc(C(=O)N2CCc3ccccc3C2)c1C(=O)N1CCc2ccccc2C1	1	.	.	-37	.	.
COc1ccc(Nc2c3c(nc4ccccc24)CCCC3)cc1OC	-5	i	i	9	.	.
CCOC(=O)c1c(S(=O)(=O)NCCc2ccccc2)c(C)n(C)c1C	12*	i	i	.	.	.	MIN6 prolif-2=-5
Cc1ccc(C(=O)Nc2ccc(S(=O)(=O)NC3=NCCCCC3)cc2)c(C)c1	0	i	-5.9*	5	19%*	i
O=S(=O)(c1cnccc1N1CCN(/N=C/c2ccccc2)CC1)N1CCCCC1	5.6*	i	i	3	.	.	MIN6 prolif-2=0
O=C(Nc1cccc(Cl)c1)Nc1cnccn1	-3	i	i	14	.	.
COc1ccc(CN2CCN(c3ncnc4scc(-c5ccc(F)cc5)c34)CC2)cc1	-6	i	i	.	.	.
CSCCC(=O)N1CCC(n2nccc2NC(=O)CCCc2ccccc2)CC1	4	i	i	.	.	.
COc1ccc(-c2nnc(CSc3nc4ccccc4c(=O)n3CC3CCCO3)o2)cc1OC (centres undefined)	1	i	-7.4*	4	49%*	i
COCC(C)NC(=O)COCc1cc(-c2ccc3c(c2)OCO3)on1 (centres undefined)	-1	i	i	.	.	.
O=C(Nc1ncc([N+](=O)[O-])s1)c1ccc2c(c1)OCO2	-4	i	i	.	.	.
CCc1cc(/C(Cc2ccccn2)=N\Nc2ccccc2)c(O)cc1O	-7	i	i	7	.	.
COc1cc(/C=N/NC(=O)CCOc2ccccc2C)cc(Br)c1O	7.3*	i	i	-2	.	.	MIN6 prolif-2=-4
CCC(Sc1nnc(-c2ccc(C)c(Cl)c2)n1CC)C(=O)Nc1nccs1 (centres undefined)	-4	i	-5.9*	-1	50%*	i
CC(C)(C)c1ccc(C(=O)C2CCCN(C(=O)CCn3cncn3)C2)cc1 (centres undefined)	-1	i	i	.	.	.
CSc1ccccc1NC(=O)CN(Cc1ccccc1)S(C)(=O)=O	4	i	i	45	.	.
